Consider five compounds from PubChem BioAssay.

Activity calls are given as the source filed them.

One assay deals with Albumin (Bos taurus) (UniProt P02769). The assay can be described thus: compounds binding labelled BSA control protein – biochemical, small-molecule microarray, Alexa647 label, 635/667 nm fluorescence, artefact control for SMM control protein annotation, profiling panel (AID 1118).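 Further: score merges 667 nm emission intensity and signal-to-noise per printed compound spot.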 The note with it: BSA-A647 binding, fluorescence 635 nm, higher = more signal.
Sequence of Albumin (Bos taurus) (P02769 whole entry, looked up): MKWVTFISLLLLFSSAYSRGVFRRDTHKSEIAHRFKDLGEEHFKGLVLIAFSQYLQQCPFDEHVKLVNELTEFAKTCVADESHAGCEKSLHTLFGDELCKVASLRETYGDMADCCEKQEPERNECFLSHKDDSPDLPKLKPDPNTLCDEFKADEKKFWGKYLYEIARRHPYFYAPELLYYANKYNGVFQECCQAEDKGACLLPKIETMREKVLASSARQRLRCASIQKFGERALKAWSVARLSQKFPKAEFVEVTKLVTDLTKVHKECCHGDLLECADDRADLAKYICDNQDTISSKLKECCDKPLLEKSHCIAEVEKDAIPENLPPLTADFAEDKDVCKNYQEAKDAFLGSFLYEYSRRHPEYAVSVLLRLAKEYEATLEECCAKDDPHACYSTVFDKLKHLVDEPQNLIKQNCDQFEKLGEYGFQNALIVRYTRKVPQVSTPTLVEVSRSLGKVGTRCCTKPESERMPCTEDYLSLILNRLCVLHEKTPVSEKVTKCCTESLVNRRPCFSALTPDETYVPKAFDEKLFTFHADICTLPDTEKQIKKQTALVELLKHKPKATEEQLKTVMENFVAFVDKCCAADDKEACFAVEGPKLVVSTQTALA
Assay [1] is described as follows: probe aXIP binding to arrayed compounds – biochemical, NeuroSMM set, 635/667 nm fluorescence, primary screen (AID 1119).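 Further: probe is the protein aXip251-270 applied at 1 µg/mL to compound-printed slides; binding of probe to printed compounds measured as 667 nm fluorescence plus signal to noise.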 As to conditions: small-molecule microarray, higher = more signal, called active from +8 up or from −8 down.
A short description of assay [2]: probe aNOTCH3 binding on compound microarray – biochemical, small-molecule microarray, 635/667 nm fluorescence, primary screen (AID 1120).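 Further: probe is a biotin-tagged antibody raised against NOTCH3 rather than NOTCH3 protein; score merges spot fluorescence near 667 nm with spot signal to noise.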 The note with it: higher = more signal.
The nature of assay [3]: probe aNOTCH2 binding on compound microarray – biochemical, small-molecule microarray, 635/667 nm fluorescence, primary screen (AID 1121).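 Further: score merges feature fluorescence read at 667 nm with its signal to noise.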 The note with it: higher = more signal.
Assay [4] concerns the target Carbonic anhydrase 2 (Homo sapiens) (UniProt P00918). The assay can be described thus: compounds binding carbonic anhydrase 2 – biochemical, small-molecule microarray, Alexa647-labelled CAII, profiling panel (AID 1122). The note with it: CAII-A647 binding fluorescence, higher = more signal.
Assay [5] in a line: COS7 lysate on small-molecule microarray, probe aHis, 635 nm (AID 1123).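 Further: z-score combines 667nm fluorescence intensity with signal-to-noise per printed compound spot.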 The note with it: COS7 cell lysate, fluorescence, higher = more signal.
Assay [6] can be described thus: probe aLAP1 signal on lysate-treated microarray – cell lysate, small-molecule microarray, COS7 lysate, primary screen (AID 1124).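 Further: lysate comes from COS7 cells expressing LAP1 and is applied at 0.3 µg/mL; score merges spot fluorescence near 667 nm with signal-to-noise over triplicate slides.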 As to conditions: probe aLAP1, fluorescence, higher = more signal.
For another assay, the system named is Sam68 (KHDRBS1). Nature of the assay: compounds binding KHDRBS1 protein – biochemical, small-molecule microarray, 635 nm fluorescence, primary screen (AID 1125).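 Further: score merges 667 nm channel intensity with signal to noise over triplicate slides.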 As to conditions: higher = more signal.
In assay [7] the test system is Chordin-like protein 2 (CHRDL2). Nature of the assay: compounds binding chordin-like 2 – biochemical, small-molecule microarray, 635 nm fluorescence, primary screen (AID 1126).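 Further: printed compound slides probed with Chrdl2 protein at 4 µg/mL for 1 h at 4 C; score merges 667 nm emission intensity with signal to noise over three replicate slides.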 The note with it: fluorescence 635 nm, higher = more signal.
In assay [8] the target is Concanavalin-A (Canavalia ensiformis) (UniProt P02866). Nature of the assay: compounds binding concanavalin A lectin – biochemical, small-molecule microarray, Alexa647 label, 635 nm, artefact control for SMM control protein annotation, primary screen (AID 1127).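 Further: z combines 667 nm emission intensity with signal-to-noise across three replicate slides.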 As to conditions: ConA-A647 binding fluorescence, higher = more signal.
Sequence of Concanavalin-A (Canavalia ensiformis) (P02866 whole entry, looked up): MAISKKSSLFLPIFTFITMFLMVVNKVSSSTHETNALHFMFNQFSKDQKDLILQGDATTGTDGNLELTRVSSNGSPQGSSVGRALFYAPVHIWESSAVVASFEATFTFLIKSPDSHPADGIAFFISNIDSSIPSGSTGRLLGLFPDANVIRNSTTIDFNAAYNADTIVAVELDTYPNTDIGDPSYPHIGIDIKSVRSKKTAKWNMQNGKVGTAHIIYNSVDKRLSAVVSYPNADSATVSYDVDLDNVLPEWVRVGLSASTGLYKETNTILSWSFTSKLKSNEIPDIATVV
A short description of assay [9]: compounds binding Alexa647 anti-His antibody – biochemical, small-molecule microarray, 635 nm fluorescence, artefact control for SMM control protein annotation, primary screen (AID 1128).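 Further: score merges feature fluorescence with signal-to-noise for each printed compound spot.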 The note with it: higher = more signal.
The test system of assay [10] is Human papillomavirus type 1a E7 protein (residues 1-88). Nature of the assay: HPV1a E7 small-molecule binders, primary screen, biochemical, small-molecule microarray, residues 1-88, 635 nm (AID 1129). The note with it: small-molecule microarray binding, fluorescence 635 nm; higher = more signal.
Assay [11] deals with Focal adhesion kinase 1 (Homo sapiens) (UniProt Q05397). Nature of the assay: PTK2 protein binding on printed compound slides – biochemical, small-molecule microarray, 635/667 nm fluorescence, BSA, DTT, primary screen (AID 1130).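 Further: composite of spot emission at 667 nm and signal to noise over triplicate slides.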 As to conditions: 635 nm fluorescence, higher = more signal.
Sequence of Focal adhesion kinase 1 (Homo sapiens) (Q05397 whole entry, looked up): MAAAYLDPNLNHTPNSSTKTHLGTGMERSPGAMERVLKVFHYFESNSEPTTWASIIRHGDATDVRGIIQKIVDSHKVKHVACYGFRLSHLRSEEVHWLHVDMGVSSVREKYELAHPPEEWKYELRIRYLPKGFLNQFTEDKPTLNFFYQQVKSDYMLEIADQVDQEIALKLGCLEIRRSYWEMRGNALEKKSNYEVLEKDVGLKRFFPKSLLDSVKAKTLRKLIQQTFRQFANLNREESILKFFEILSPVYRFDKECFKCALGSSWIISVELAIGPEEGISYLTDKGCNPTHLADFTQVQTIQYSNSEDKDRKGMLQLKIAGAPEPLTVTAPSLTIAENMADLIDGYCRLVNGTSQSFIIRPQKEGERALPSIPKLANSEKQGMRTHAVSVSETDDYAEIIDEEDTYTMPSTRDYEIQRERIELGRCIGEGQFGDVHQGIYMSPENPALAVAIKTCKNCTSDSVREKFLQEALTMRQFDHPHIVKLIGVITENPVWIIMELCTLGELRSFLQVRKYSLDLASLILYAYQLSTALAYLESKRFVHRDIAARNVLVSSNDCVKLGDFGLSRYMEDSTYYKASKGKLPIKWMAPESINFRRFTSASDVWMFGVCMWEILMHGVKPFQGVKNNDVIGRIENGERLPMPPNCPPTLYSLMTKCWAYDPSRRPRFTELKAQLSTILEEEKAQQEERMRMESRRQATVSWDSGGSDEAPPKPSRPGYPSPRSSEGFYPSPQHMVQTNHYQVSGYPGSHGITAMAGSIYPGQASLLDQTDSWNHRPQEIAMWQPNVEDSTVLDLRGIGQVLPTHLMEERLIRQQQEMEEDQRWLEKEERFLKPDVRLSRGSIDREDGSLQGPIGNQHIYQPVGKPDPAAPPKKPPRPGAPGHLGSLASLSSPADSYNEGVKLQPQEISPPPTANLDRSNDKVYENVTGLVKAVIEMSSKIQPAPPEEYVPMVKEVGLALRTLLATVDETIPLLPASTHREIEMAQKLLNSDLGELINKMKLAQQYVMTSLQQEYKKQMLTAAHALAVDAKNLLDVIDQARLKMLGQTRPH
In assay [12] the test system is Fibrinogen (Alexa647-labelled). Nature of the assay: Alexa647-fibrinogen binding to printed small molecules – biochemical, small-molecule microarray, 635/667 nm fluorescence, artefact control for SMM control-protein annotation, profiling panel (AID 1131).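 Further: z-score merges 667 nm fluorescence with per-spot signal-to-noise over triplicate slides.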 As to conditions: fibrinogen-A647 binding fluorescence, higher = more signal.
The target of assay [13] is Follistatin (Homo sapiens) (UniProt P19883). Nature of the assay: FST protein binding to printed compounds – biochemical, small-molecule microarray, 635/667 nm fluorescence, primary screen (AID 1132). As to conditions: 635 nm fluorescence, higher = more signal.
Sequence of Follistatin (Homo sapiens) (P19883 whole entry, looked up): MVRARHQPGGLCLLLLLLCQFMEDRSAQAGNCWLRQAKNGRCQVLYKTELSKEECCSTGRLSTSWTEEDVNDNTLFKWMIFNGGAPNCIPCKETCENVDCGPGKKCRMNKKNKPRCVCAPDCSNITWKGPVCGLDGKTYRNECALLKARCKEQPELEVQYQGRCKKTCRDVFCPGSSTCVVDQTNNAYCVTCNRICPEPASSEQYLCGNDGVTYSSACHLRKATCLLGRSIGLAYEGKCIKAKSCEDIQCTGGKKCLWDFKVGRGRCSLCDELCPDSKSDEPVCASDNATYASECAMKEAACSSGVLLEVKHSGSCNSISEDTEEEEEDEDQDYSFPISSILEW
In assay [14] the target is Fibroblast growth factor 2 (Homo sapiens) (UniProt P09038). Nature of the assay: basic fibroblast growth factor binding to printed compounds – biochemical, small-molecule microarray, 635/667 nm fluorescence, primary screen (AID 1133). As to conditions: FGF2, fluorescence 635/667, higher = more signal.
Sequence of Fibroblast growth factor 2 (Homo sapiens) (P09038 whole entry, looked up): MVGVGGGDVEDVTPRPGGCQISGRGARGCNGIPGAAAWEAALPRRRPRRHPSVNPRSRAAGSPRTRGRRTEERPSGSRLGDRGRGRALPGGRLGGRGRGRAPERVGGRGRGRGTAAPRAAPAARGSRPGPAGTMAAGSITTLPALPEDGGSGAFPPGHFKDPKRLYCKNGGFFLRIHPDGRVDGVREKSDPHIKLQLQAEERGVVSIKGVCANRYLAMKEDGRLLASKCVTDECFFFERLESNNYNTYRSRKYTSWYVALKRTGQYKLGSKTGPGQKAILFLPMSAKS
The nature of assay [15]: JC-1 mitochondrial potential readout, lung cancer cells – cell-based, A549, JC-1 fluorescence, basal, 24 h, 100 nL, profiling panel (AID 1138).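 Further: A549 lung adenocarcinoma cells under basal conditions with no added stimulus; test concentration not given here.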 As to conditions: higher = more signal.
A further assay deals with Lefty1. The assay can be described thus: Lefty1 protein binding to printed compounds – biochemical, small-molecule microarray, 635/667 nm fluorescence, primary screen (AID 1139). As to conditions: fluorescence 635/667, higher = more signal.
Assay [16] deals with wheat germ agglutinin (Triticum aestivum), Alexa647-labelled. The assay can be described thus: Alexa647-WGA lectin binding to printed small molecules – biochemical, small-molecule microarray, 635/667 nm fluorescence, artefact control for SMM control-protein annotation, profiling panel (AID 1140).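 Further: score merges 667 nm feature emission with signal to noise over triplicate slides.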 The note with it: WGA-A647 binding, 635 nm fluorescence, higher = more signal.
For assay [17], the target named is Luciferin 4-monooxygenase (Photinus pyralis) (UniProt P08659). The assay can be described thus: inhibition of purified Photinus pyralis luciferase – biochemical, luminescence, purified enzyme, 2006 set, primary screen (AID 1141).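 Further: cell-free assay with purified firefly luciferase at 100 ng per well in PBS; test concentration not given here.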 The note with it: purified firefly luciferase, SteadyGlo luminescence, 30 min; higher = more signal, called active from +8 up or from −8 down.
Sequence of Luciferin 4-monooxygenase (Photinus pyralis) (P08659 whole entry, looked up): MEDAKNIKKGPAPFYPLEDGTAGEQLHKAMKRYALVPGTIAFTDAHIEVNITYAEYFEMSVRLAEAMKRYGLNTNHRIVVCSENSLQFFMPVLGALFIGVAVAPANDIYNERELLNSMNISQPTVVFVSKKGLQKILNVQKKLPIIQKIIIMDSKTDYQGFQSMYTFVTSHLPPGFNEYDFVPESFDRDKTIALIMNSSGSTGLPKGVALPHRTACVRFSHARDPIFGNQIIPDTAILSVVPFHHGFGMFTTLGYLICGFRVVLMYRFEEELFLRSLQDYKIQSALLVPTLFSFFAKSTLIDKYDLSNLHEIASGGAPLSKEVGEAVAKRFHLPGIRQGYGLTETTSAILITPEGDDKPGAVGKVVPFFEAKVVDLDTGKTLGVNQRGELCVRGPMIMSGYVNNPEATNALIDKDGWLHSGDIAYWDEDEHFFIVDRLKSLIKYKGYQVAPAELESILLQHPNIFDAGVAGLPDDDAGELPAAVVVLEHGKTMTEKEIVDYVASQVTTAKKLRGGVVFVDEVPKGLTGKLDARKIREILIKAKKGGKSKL

Take `CCCNC(=O)[C@@H]1c2ccccc2C(=O)N(C(C)C)[C@H]1c1ccc(CO)cc1`: the composite z-score in the assay with Albumin (Bos taurus) was -0.342; in assay [2], -0.0728; in [3] it was -0.0567; in assay [4] it was 0.322; in [5] it was 0.113; in [6], 0.784. Moreover, the composite z-score is 0.437 with Sam68 (KHDRBS1); -0.605 in [7]; 0.208 in [8]; 3 in [9]; -0.645 in [10]; -0.19 in [11]. The composite z-score in assay [12] was -0.29; in [13] it was -0.577; in assay [14], -0.517; in the assay on Lefty1 it was -0.371; in assay [16] it was -0.03. Also, in [1], the composite Z-score was 0.251 (inactive). For the same compound, the z-score was 1.39 in assay [15] and 0.407 (inactive) in assay [17].

Consider `C=CCOC(=O)[C@H]1[C@@H]2C(=O)O[C@@H](c3ccccc3)[C@@H](c3ccccc3)N2[C@@H](c2ccc(OCCOC(=O)[C@@H]3C[C@@H]4C(=O)N[C@@H](CCCCNC(C)=O)C(=O)N4[C@@H]3c3ccc(O)cc3)cc2)[C@]12C(=O)Nc1ccc(I)cc12`, for which the composite z-score was -0.689 with Albumin (Bos taurus); 0.108 in [2]; 0.0083 in assay [3]; 0.631 in [4]; 1.69 in assay [5]; 0.719 in assay [6]. For the same compound, the composite z-score turned out to be 1.29 in the assay on Sam68 (KHDRBS1); 1.01 in assay [7]; 0.764 in [8]; 1.66 in assay [9]; 1.21 in assay [10]; 0.736 in assay [11]. Further, the composite z-score was found to be 0.468 in [12]; 1.32 in [13]; 1.49 in assay [14]; 0.752 in the assay with Lefty1; 0.0621 in assay [16]. For the same compound, the composite Z-score in assay [1] is 1.53 (inactive). Moreover, the z-score in [15] was -1.38; in [17] it was -0.875 (inactive).

For the compound `COCCOC(=O)N1C(=O)[C@@]2(c3cc(C#Cc4ccc(OC)cc4)ccc31)[C@H](C(=O)Nc1nc3ccccc3s1)[C@H]1C(=O)O[C@H](c3ccccc3)[C@H](c3ccccc3)N1[C@@H]2c1ccc(OCCO)cc1`, the composite z-score with Albumin (Bos taurus) is -0.0497; in [2], 0.0493; in assay [3], -0.0539; in assay [4], 0.458; in [5] it was 0.757; in [6] it was -0.38. The composite z-score in the assay on Sam68 (KHDRBS1) is 1.31; in assay [7] it was 0.68; in assay [8], 1.16; in assay [9], 1.14; in assay [10], 1.12; in [11], 0.168. For the same compound, the composite z-score was found to be 0.809 in assay [12]; 1.17 in [13]; 1.28 in assay [14]; 0.87 in the assay on Lefty1; 0.494 in assay [16]. The composite Z-score in [1] was 0.308 (inactive). The figures for the z-score in [15] and in assay [17] were -2.19 and -3.71 (inactive), respectively.

As for `CN(C)CCCNC(=O)[C@@H]1c2ccccc2C(=O)N(Cc2ccccc2Cl)[C@H]1c1ccc(CO)cc1`, the composite z-score with Albumin (Bos taurus) is 0.301; in assay [2] it was -0.236; in assay [3], -0.0993; in [4] it was 0.73; in assay [5] it was 1.17; in assay [6], 0.982. Besides, the composite z-score was 0.671 with Sam68 (KHDRBS1); -0.349 in [7]; -0.284 in assay [8]; 1.3 in assay [9]; 0.51 in assay [10]; -0.0522 in assay [11]. Also, the composite z-score was 0.462 in [12]; -0.0713 in assay [13]; -0.0728 in [14]; -0.92 with Lefty1; 1.05 in assay [16]. In addition, in assay [1], the composite Z-score was 0.247 (inactive). The z-score was 1.53 in assay [15] and -0.751 (inactive) in assay [17].

With `CCOC(=O)C[C@H]1[C@H](OC(=O)c2cc3ccccc3oc2=O)[C@@H](NC(=O)Cc2ccc(OC)cc2)c2cc(OCCCO)ccc2N1C(=O)c1ccc2ccccc2n1`, the composite z-score is -0.116 in the assay with Albumin (Bos taurus); -0.152 in assay [2]; -0.0666 in assay [3]; 0.353 in assay [4]; 0.303 in assay [5]; 0.096 in assay [6]. The composite z-score with Sam68 (KHDRBS1) turned out to be 0.206; in assay [7], 0.583; in assay [8] it was 0.0304; in assay [9] it was 1.37; in [10], 0.649; in assay [11] it was 0.199. In addition, the composite z-score was determined as 0.122 in assay [12]; 0.93 in [13]; 0.956 in assay [14]; 0.838 in the assay on Lefty1; 0.0863 in [16]. Further, the composite Z-score in assay [1] was -0.431 (inactive). The z-score in assay [15] is -0.013; in assay [17], 0.0113 (inactive).
